From PubChem BioAssay
An excerpt weighted towards active compounds, which were near 0.9% of everything screened.
SNCA viab count: reduces viability of HEK-293 SNCA reporter cells. HEK-293-SNCA-luc viability, GF-AFC fluorescence, 24 h. Potency, µM (titrated, usually from 57.1 µM), for inactives: top-dose activity change, negative = cytotoxicity, most hits filed as cytotoxic. 150,000 compounds, 0.12% hits. AID 1671193;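 note: potency is the fitted concentration of half-maximal effect; 0% = DMSO-treated cells and -100% = medium-only wells without cells; nearly all actives have a fitted effect of over 30% in size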
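Cytotoxicity counterscreen: after 24 h compound treatment of genome-edited SNCA-luciferase HEK-293 cells, live-cell protease substrate GF-AFC read by fluorescence after 30 min; activity scaled between DMSO (0%) and medium-only (-100%), curves Hill-fitted.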
IP6K1 inhibitor: blocks human inositol hexakisphosphate kinase 1; Q92551; IP6K1 kinase, ADP-Glo luminescence, 2 h; hits give low values; activity change, % (series mostly up to about 58 µM); 140,000 compounds, 0.81% hits; AID 1645851; in the data active = activity change below about -25%; note: % is set by controls: 0 for no effect and ±100 for the full control effect
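ADP-Glo luminescence measures ADP made by human IP6K1 during a 2 h RT reaction with ATP/IP6 (mix at 1.3 mM/130 uM); top library doses 57.5 and 19.1 uM final.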
SNCA expr inh: inhibitors of alpha-synuclein (SNCA) gene expression. Potency, µM (series often up to 57.2 µM), for inactives: at the top dose activity change, negative = inhibition, actives largely listed as inhibitors. 140,000 compounds, 0.17% hits. HEK-293 SNCA-luciferase knock-in, luminescence, 24 h;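 note: potency is the fitted concentration of half-maximal effect; plate controls were DMSO cells for no effect and cell-free wells for full effect; nearly all actives have a fitted effect of over 45% in size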
GPT2 inhibitor: GPT2 alanine aminotransferase inhibition. Q8TD30. Recombinant GPT2, coupled pyruvate oxidase/HRP Amplex Red fluorescence. Potency, µM (highest dose often 57.7 µM), inactives show top-dose activity change, negative = inhibition, actives largely listed as inhibitors. 100,000 compounds, 0.25% hits; note: potency is the fitted concentration of half-maximal effect; % is set by controls: 0 for no effect and ±100 for the full control effect; nearly all actives have a fitted effect of over 60% in size
Target sequence (Q8TD30 whole entry, looked up): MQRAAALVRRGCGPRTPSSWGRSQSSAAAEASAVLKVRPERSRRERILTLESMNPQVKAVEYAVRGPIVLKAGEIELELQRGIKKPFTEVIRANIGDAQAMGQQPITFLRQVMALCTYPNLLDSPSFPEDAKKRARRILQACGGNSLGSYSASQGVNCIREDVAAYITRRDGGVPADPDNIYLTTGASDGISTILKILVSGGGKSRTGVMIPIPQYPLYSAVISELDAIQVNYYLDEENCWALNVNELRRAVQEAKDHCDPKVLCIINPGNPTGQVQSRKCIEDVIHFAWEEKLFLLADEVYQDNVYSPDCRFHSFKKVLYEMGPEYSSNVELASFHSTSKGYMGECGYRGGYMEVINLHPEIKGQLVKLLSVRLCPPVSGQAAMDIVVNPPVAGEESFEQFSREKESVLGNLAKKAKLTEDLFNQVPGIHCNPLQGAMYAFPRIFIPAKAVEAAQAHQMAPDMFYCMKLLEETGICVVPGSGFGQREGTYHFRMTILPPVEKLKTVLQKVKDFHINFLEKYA
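Recombinant GPT2 (10ng/uL) with 250uM a-KG and 2mM L-alanine, 30 min at room temperature, in HEPES pH 7.5 buffer. Pyruvate detected by pyruvate oxidase/HRP/Amplex Red fluorescence after 30 min in the dark; AOA (50uM) as positive control.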
IP6K1 inh cnf: human IP6K1 inhibition, confirmatory. shares compounds with IP6K1 inhibitor. recombinant IP6K1 kinase, ADP-Glo luminescence, 2 h. Potency, µM (highest dose often 49 µM), without a hit: top-dose activity change, negative = inhibition, actives largely listed as inhibitors. 1,200 compounds, 13% hits. AID 1645852; note: potency is the fitted concentration of half-maximal effect; % is set by controls: 0 for no effect and ±100 for the full control effect; nearly all actives have a fitted effect of over 65% in size
GPT2 conf: confirmation of human GPT2 inhibitors | Potency, µM, actives largely listed as inhibitors | 95 compounds, 90% hits | AID 1671187 | shares compounds with GPT2 inhibitor | GPT2 enzyme, coupled Amplex Red pyruvate fluorescence
* hit, by the source's call; i = inactive; ? = inconclusive; · = no result shown; ! = not confirmed by another sample; [ ] = dose if it differs, or a comment. Unless noted, calls come from the whole dose curve; as a rule, active = well fitted curve in the direction sought with a large enough effect; inconclusive = small, poorly fitted or top-dose-only effect, or another doubt; inactive = no such curve, though single readings can be large; an effect the other way counts as inactive or inconclusive.

SMILES | SNCA viab count | IP6K1 inhibitor | SNCA expr inh | GPT2 inhibitor | GPT2 conf | others
Oc1ccccc1CN1CCNc2cnc(Nc3ccccc3)cc2C1 | -18%[87.6 µM] | -16 | ? | 6.3µM* | 6.3*
O=C(NC1CC1)c1cc(-c2ccccc2F)cc2c1OCCN2Cc1cccnc1 | ? | -26* | 32%[87.6 µM] | -4%[88.5 µM] | · | IP6K1 inh cnf=?
COCCNC(=O)[C@@H]1CCCN1C(=O)c1cccc(-c2ccccc2OC)c1 | 7%[12.5 µM] | -5 | 12% | i | ·
C[C@@H]1CN(C(=O)c2cc(N3CCOCC3)cc3c2OCCN3C)C[C@H](C)O1 | · | · | · | · | 4.4*
CN(CCc1ccccn1)C(=O)c1ccc(N2CC3CC(C2)[C@H]2CCCC(=O)N2C3)nc1 (some centres undefined) | 12% | 25 | 38% | 3% | ·
O=C([C@H]1CCCN1C(=O)c1ccc(C(F)(F)F)cc1)N1CCCC(c2nc3ccncc3[nH]2)C1 (some centres undefined) | -5% | 20 | -15% | i | ·
COc1ccc(NC2CCCN(CC(=O)Nc3ccc(C)cn3)C2)cc1 (centres undefined) | -1% | 0 | -5% | ? | 5.4*
O=C(O)C(Cc1cc(I)c(O)c(I)c1)c1ccccc1 (centres undefined) | -28%[23.9 µM] | 26 | 8%[25.6 µM] | -16% | ·
CCOC(=O)[C@H](CCc1ccccc1)N[C@@H](C)C(=O)N1CCC[C@H]1C(=O)O | 4%[23.9 µM] | -8 | 16%[25.6 µM] | 4% | ·
C=CC(C)(O)CC/C=C(\C)C(=O)O[C@@H]1[C@@H](O)[C@H](OC(C)(C=C)CC/C=C(\C)C(=O)O[C@@H]2O[C@H](CO)[C@@H](O)[C@H](O)[C@H]2O)O[C@H](CO)[C@H]1OC(=O)/C(C)=C/CCC(C)(O)C=C (some centres undefined) | -5%[12.5 µM] | -3 | · | -4%[17.1 µM] | ·
OC[C@@H]1CNC[C@H]1C1CCN(Cc2cccc(Cl)c2F)CC1 | -1%[12.5 µM] | -14 | 18% | i | ·
CCN(CC)CCn1c(-c2ccccc2)csc1=Nc1ccccc1 | -10% | -20 | ? | · | ·
COc1ccc(N2CCN(C3CCCN(Cc4cc(=O)[nH]c(=O)[nH]4)C3)CC2)cc1 (centres undefined) | -1% | -20 | 6% | ? | 6.9*
c1ccc(Nc2cc3c(cn2)NCCN(Cc2ccccn2)C3)cc1 | -9%[87.6 µM] | 3 | -2%[87.6 µM] | -81%[88.5 µM] | 3.5*
Cn1ncc2c(C(=O)NCc3ccc(Cl)cc3)cc(-c3ccsc3)nc21 | -15% | -5 | -23% | -6% | ·
c1ccc(Nc2cc3c(cn2)NCCN(Cc2ccsc2)C3)cc1 | -14%[87.6 µM] | -17 | 0%[87.6 µM] | ? | 2.5*
CCn1nccc1C(=O)N1CCC(CCn2c(C)cnc2C)CC1 | 20% | 29 | -21% | i | ·
CCOc1ccc(S(=O)(=O)Nc2nc3ccccc3nc2Nc2ccc(OC)cc2)cc1 | -8% | 2 | 2% | · | ·
COc1ccc(CCC(=O)N2CCOc3ccc(N4CCCC4)cc3C2)cc1 | -14% | 8 | ? | 3.2µM* | 1.5*
COc1ccc(F)cc1-c1cccc(C(=O)NCCNC(=O)c2ccc(Cl)nc2)c1 | -4% | -11 | -21% | -6% | ·
CC1CN(C(=O)CCC(=O)NCc2ccccc2)c2cc(Cl)ccc2O1 (centres undefined) | 8% | -5 | -6% | · | ·
CNC(=O)c1cc(Nc2cccc(N(C)C)c2)cc2c1OCCN2Cc1cccnc1 | 7%[87.6 µM] | -19 | 6%[87.6 µM] | ? | 3.5*
O=C(NCC(F)F)c1cc(-c2cccc(C(F)(F)F)c2)c2cccn2n1 | -3% | -6 | -26% | -16% | ·
COc1cc(N2CCC(N(C)C)CC2)ccc1Nc1ncc(Cl)c(Nc2ccccc2P(C)(C)=O)n1 | ? | -4 | 8.5µM* | 1.9µM* | 2.2*
CCCC1c2nccn2CCCN1C(=O)c1cnco1 (centres undefined) | ? | -7 | -24% | i | ·
SMILES | SNCA viab count | IP6K1 inhibitor | SNCA expr inh | GPT2 inhibitor | GPT2 conf | others
OCc1cccc(-c2cc(-c3cccnc3)c3cncn3c2)c1 | -9%[87.6 µM] | -22 | 5%[87.6 µM] | ? | ·
COc1cc(N2CCC(N3CCN(C)CC3)CC2)ccc1Nc1ncnc(Nc2ccccc2S(=O)(=O)C(C)C)n1 | ? | 2 | ? | 4.3µM*! | 1.5*
CCN1CCN(c2ccc(-c3cccc(N)c3)nn2)CC1 | 1% | -17 | ? | i | ·
COc1cccc([S+](=O)([O-])N2CCNc3cnc(Nc4ccc(N5CCOCC5)cc4)nc3C2)c1 | 0% | -5 | -4% | 1.1µM* | 1.2*
C=CC(=O)Nc1cccc(Nc2nc(Nc3ccc(N4CCN(C(C)=O)CC4)cc3OC)ncc2C(F)(F)F)c1 | ? | -19 | · | 3.2µM* | 2.2*
C[C@@H]1CCN(C(=O)CC#N)C[C@H]1N(C)c1ncnc2[nH]ccc12 | -22% | · | ? | ? | ·
COc1cc(N2CCOCC2)ccc1Nc1ncc(F)c(Nc2ccccc2NS(C)(=O)=O)n1 | -30% | 3 | · | 3.2µM* | 1.9*
COc1cc(N2CCC(N3CCN(C)CC3)CC2)ccc1Nc1ncc(Cl)c(Nc2ccccc2S(=O)(=O)C(C)C)n1 | ? | -11 | 10% | 2.2µM* | 3.1*
Cc1ccc(F)cc1NC(=O)c1cc(-c2ccc[nH]2)n[nH]1 | -16% | 10 | 72% | i | · | IP6K1 inh cnf=?
COc1ccccc1-c1cc(C(=O)NCCc2ccccc2F)nn2cnnc12 | -16% | 7 | 50% | -6% | ·
COc1ccc(NC2CCCN(C(=O)c3ccccc3C(F)(F)F)C2)cc1OC (centres undefined) | 1% | 10 | 7% | ? | 3.9*
O=C1Nc2nc(-c3c(O)cccc3OCC3CC3)cc([C@@H]3CCCNC3)c2CO1 | ? | -11 | · | i | · | IP6K1 inh cnf=-17%
CCOC(=O)CSc1nc(-c2ccc(F)cc2)cc(C(F)(F)F)c1C#N | -3% | -2 | -11% | · | ·
Clc1ccc2c(c1)Nc1ccccc1S2 | -16%[23.9 µM] | 15 | -42%[25.6 µM] | ? | 3.4*
CCN1/C(=C/C=C/c2sc3ccccc3[n+]2CC)Sc2ccccc21 | 0%[12.5 µM] | -36* | -76%[17 µM] | i | · | IP6K1 inh cnf=?
Cc1ccc(C2c3c(oc4ccccc4c3=O)C(=O)N2c2nnc(C)s2)cc1 (centres undefined) | -9% | 17 | -1% | · | ·
Cc1cc2c(s1)Nc1ccccc1N=C2N1CCN(C)CC1 | -29% | 34 | 0% | ? | 8.6*
Cc1cc(C)cc(-c2ccc(CN3CCCC(c4nc5ccc(F)cc5c(=O)[nH]4)C3)cc2)c1 (centres undefined) | -6% | 25 | ? | 2% | ·
COc1cc(N2CCOCC2)ccc1Nc1ncc(Cl)c(Nc2ccccc2NS(C)(=O)=O)n1 | -30% | -5 | · | 5µM* | 1.5*
CN1CCN(C)c2cc(Nc3ccc(N4CCOCC4)cc3)ncc2C1 | · | · | · | · | 7*
COc1ccc(N2CC(C)(NC(C)=O)C2)cc1 | · | · | · | · | 3.5*
Cc1ccc([N+](=O)[O-])cc1S(=O)(=O)N1CCn2cccc2C1c1ccccc1 (centres undefined) | 7% | -5 | -9% | · | ·
COc1ccc(Nc2cc3c(cn2)NCCN(Cc2ccccc2)C3)cc1 | ? | -19 | ? | ? | 5.6*
CN(C)c1ccc(C(=O)N[C@H]2CO[C@H]3[C@@H]2OC[C@@H]3n2cc(COc3ccccc3)nn2)cc1 | 4% | -12 | -16% | -12% | ·
O=C(O)[C@H]1O[C@H](Oc2cc3oc(-c4ccccc4)cc(=O)c3c(O)c2O)[C@H](O)[C@@H](O)[C@H]1O | ? | · | 15% | 3.4µM* | 3.1*
O=C(NC1CCN(Cc2cccc(-c3ccc(F)cc3F)c2)CC1)c1ccncc1 | · | 5 | · | · | ·
